# TMEM16A act – TMEM16A chloride channel activators or potentiators, primary screen, cell-based, HTS; Anoctamin-1 (Mus musculus), Q8BHY3; HEK293 TMEM16A/YFP-H148Q/I152L, iodide quench fluorescence; active compounds read low; B-score at 10 µM; 340,000 tested, 0.3% active;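 active means fluorescence-ratio B-score plate-corrected deviation score at least 3 library SD below zero, with starting fluorescence score within 5 deviations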;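 further: channel opened by trigger with iodide after compound preincubation; score built on the fluorescence ratio of max minus min over baseline; more negative score means more quench and so TMEM16A activation or potentiation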
# Target sequence (Q8BHY3 whole entry, looked up): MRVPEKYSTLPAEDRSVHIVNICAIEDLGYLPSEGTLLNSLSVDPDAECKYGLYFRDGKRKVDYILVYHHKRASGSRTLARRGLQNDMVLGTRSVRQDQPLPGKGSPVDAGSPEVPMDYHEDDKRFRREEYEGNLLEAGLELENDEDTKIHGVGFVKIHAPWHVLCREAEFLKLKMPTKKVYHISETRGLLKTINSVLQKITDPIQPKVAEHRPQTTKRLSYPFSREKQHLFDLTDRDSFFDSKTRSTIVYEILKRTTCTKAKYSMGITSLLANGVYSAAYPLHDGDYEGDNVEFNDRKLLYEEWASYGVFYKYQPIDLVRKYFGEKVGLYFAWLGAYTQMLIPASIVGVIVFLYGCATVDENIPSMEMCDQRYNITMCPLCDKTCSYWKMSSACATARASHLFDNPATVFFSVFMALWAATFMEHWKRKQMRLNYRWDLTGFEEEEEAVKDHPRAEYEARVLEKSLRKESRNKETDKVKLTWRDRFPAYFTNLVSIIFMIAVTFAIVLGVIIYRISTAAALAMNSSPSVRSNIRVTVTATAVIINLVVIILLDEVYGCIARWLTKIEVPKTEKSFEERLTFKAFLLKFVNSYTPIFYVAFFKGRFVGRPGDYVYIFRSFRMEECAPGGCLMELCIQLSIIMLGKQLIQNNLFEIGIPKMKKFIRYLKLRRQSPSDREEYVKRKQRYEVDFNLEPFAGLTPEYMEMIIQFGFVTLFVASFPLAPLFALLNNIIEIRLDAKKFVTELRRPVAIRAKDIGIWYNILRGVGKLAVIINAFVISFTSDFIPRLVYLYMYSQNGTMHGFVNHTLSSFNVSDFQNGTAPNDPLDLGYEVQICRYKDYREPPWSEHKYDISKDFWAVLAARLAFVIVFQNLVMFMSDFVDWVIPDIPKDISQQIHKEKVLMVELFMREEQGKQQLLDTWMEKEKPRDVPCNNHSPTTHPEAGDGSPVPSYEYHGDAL
# MEKK3 PB1 HTS – modulators of MEKK3-MEK5 PB1 binding, primary screen, biochemical, wildtype MEKK3, multiplex bead flow cytometry, Alexa488-MEK5; binding response (% of control), % at 10 µM; Mitogen-activated protein kinase kinase kinase 3 (Homo sapiens), Q99759; 290,000 tested, 1.4% active; bead-based flow cytometry, Alexa488-MEK5 binding to MEKK3; actives lie on both sides; 0 = blocked by unlabeled MEK5, 100 = vehicle;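 active means binding response more than 3 SD above or below the average of its plate-row segment, actives on both sides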;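 further: Alexa488 bead fluorescence after subtracting the streptavidin-only scavenger bead signal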
# ANO1 block – TMEM16A chloride channel inhibitors, primary screen, cell-based, HTS; Anoctamin-1 (Mus musculus), Q8BHY3; HEK293 TMEM16A/YFP iodide influx fluorescence, ionomycin; normalized B-score (activity score, 25-100; higher = stronger inhibition) at 10 µM; 310,000 tested, 1.2% active; AID 588511, 2011;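 active means ratio plate-corrected score three or more library SD toward inhibition, starting fluorescence score within five deviations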;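 further: score derived from kinetic fluorescence span divided by baseline fluorescence per well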
# NTR1 ag – agonists of human NTR1, primary screen, imaging, U2OS cells, beta-arrestin-GFP, high content. Neurotensin receptor type 1 (Homo sapiens), P30989. NTR1-U2OS beta-arrestin-GFP spot imaging, agonist mode. activation, % at 20 µM. 330,000 tested, 0.17% active;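 active means activation at or above 40% of the spot to cytoplasm intensity ratio, with at least 20 cells analyzed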;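 further: 0% = DMSO without peptide and 100% = 100 nM NTR1 peptide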
# MEKK2mut PB1 HTS – MEK5 binding signal on mutant MEKK2 PB1, primary screen, biochemical, multiplex bead flow cytometry, Alexa488-MEK5. AID 1530, 2009. 290,000 tested, 0.35% active. percent response, % at 10 µM. Alexa488-MEK5 binding to MEKK2 mutant; in the data active means percent response above about 24%, passing the limit was not always enough
# MEKK2 WT-MEK5 – modulators of MEK5 binding to wildtype MEKK2, primary screen, biochemical, multiplex bead flow cytometry, Alexa488-MEK5. Mitogen-activated protein kinase kinase kinase 2 (Homo sapiens), Q9Y2U5. Alexa488-MEK5 binding to MEKK2 WT; actives lie on both sides. binding response (% of control), % at 10 µM. 290,000 tested, 1.1% active; in the data active means binding response below about 67% or above about 130%
# MEKK2wt confirm – modulators of MEK5 binding to wildtype MEKK2, confirmation, biochemical, single concentration, multiplex bead flow cytometry | 5,900 tested, 2.4% active | shares compounds with MEKK3 PB1 HTS | Alexa488-MEK5 binding to MEKK2 WT; actives lie on both sides | AID 1892, 2009 | binding response (% of control), % at 10 µM; in the data active means binding response below about 16% or above about 210%; inactive means in between
# MEKK2mut confirm – mutant MEKK2 PB1-MEK5 binding signal retest – biochemical, single concentration, multiplex bead flow cytometry, confirmation. shares compounds with MEKK3 PB1 HTS. Alexa488-MEK5 binding to MEKK2 mutant. percent response, % at 10 µM. 5,900 tested, 2% active; in the data active means percent response mostly above about 71%, no sharp cut-off; inactive means mostly below about 38%;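 further: higher means compound restores mutant binding toward wildtype level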
# MEKK3 confirm – MEKK3 wild-type PB1 binding to MEK5, inhibitors, confirmation, biochemical, bead multiplex flow cytometry, single concentration, wildtype; shares compounds with MEKK3 PB1 HTS; Alexa488-MEK5 binding to MEKK3; active compounds read low; binding response (% of control), % at 10 µM; 5,900 tested, 1.8% active;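 active means binding response below 72% of control, or above a set upper limit, though filed actives all read lower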;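 further: 100% = DMSO only wells and 0% = binding blocked by excess unlabeled MEK5; lower values mean stronger disruption of MEK5 binding to MEKK3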
# * = called active by the depositor; i = inactive; . = no result given; [ ] = dose if it differs, or a comment. A selection: hits, their analogues and other compounds. The true share with any hit is near 3.4%.
SMILES,TMEM16A act,MEKK3 PB1 HTS,ANO1 block,NTR1 ag,MEKK2mut PB1 HTS,MEKK2 WT-MEK5,MEKK2wt confirm,MEKK2mut confirm,MEKK3 confirm
COc1ccc(/C=C/C(=O)NCC(=O)N/N=C/c2cc(Br)ccc2OC)cc1,i,101,i,2,91*,105,94,-3,96
S=C(NCCN1CCOCC1)Nc1ccc(Br)cc1,i,145*,i,4,0,104,99,-7,100
Cc1ccc2c(c1)c1c(n2CC(O)CN2CCCCCC2)CCCC1 (centres undefined),i,106,i,4,14,123,.,.,.
COC(=O)c1cc(OC)c(OC)cc1NC(=O)Cc1cccs1,i,5.0*[inhibitor],i,2,-46,7.0*[inhibitor],99,-3,98
CCN1CCN(Cc2ccc(NC(=O)c3cc(NC(=O)c4ccno4)cc(OC)c3)cc2C(F)(F)F)CC1,i,76,i,3,6,111,.,.,.
Cc1csc(NC(=O)c2ccc(OCC3CCCO3)cc2)n1 (centres undefined),i,100,i,1,6,104,.,.,.
Cc1ccccc1S(=O)(=O)c1cc(C#N)c(=O)[nH]c1N,i,69*[inhibitor],i,-1,-13,74,102,-1,101
O=C(CC(=O)Nc1ccc(Cl)cc1)N/N=C\c1cccc(F)c1,i,105,i,-1,-1,97,.,.,.
CCCCCCCC(=O)NNC(=O)Cc1ccccc1,i,102,i,-1,1,102,.,.,.
COc1ccc(C(CCNCc2ccc(N(C)C)cc2)C(C)C)cc1 (centres undefined),i,103,i,6,19,124,.,.,.
Cc1cc(C)cc(NC(=O)c2cccnc2)c1,i,107,i,4,8,107,.,.,.
CCOC(=O)c1ccc(-n2c(C)ccc2C)cc1,i,118,i,2,0,102,.,.,.
CC1(C)CC(O)(CNCc2ccc3c(c2)OCO3)CCO1 (centres undefined),i,2.0*[inhibitor],i,2,-14,3.0*[inhibitor],94,-7,94
CCC[C@@H](CN[C@@H](CNC)[C@H](C)CC)NCC1CCC(C(C)(C)C)CC1 (some centres undefined),i,103,i,33,5,148*,134,35,109
CCC(=O)Nc1ccccc1C(=O)OCC(=O)c1cccc2ccccc12,i,68*[inhibitor],i,4,-11,79,99,-9,100
COCCN(C(=O)Nc1ccc(OC)cc1OC)C1CCN(C(C)C)CC1,i,81*[inhibitor],i,0,-8,91,99,-4,95
COCCN(C(=O)CNC(=O)c1cccs1)C(C(=O)NC(C)(C)C)c1ccccc1 (centres undefined),i,98,i,4,-2,95,.,.,.
CCOc1ccc(C2=C/C(=C/c3cccnc3)C(=O)O2)cc1,i,82*[inhibitor],i,-1,-2,84,37,-17,59*
CCCCCc1cc(=O)oc2c(C(CCN(CC)CC)c3cc(OC)c(OC)c(OC)c3)c(OC)cc(OC)c12 (centres undefined),i,116,i,27,34*,218*,136,15,84
O=C(c1cccs1)N1CCN=C1SCc1ccc(F)cc1,i,97,i,0,-1,96,.,.,.
C#CCOCCOCCOCCNc1nc(N2CCN(C(=O)C([C@@H](C)CC)n3cc(C(N)CO)nn3)CC2)nc(N2CCN(C(=O)[C@H](CCC(=O)O)n3cc(C(N)Cc4ccc(O)cc4)nn3)CC2)n1 (some centres undefined),.,82,.,7,3,88,.,.,.
C#CCOCCOCCOCCNc1nc(N2CCN(C(=O)[C@H](Cc3cc4ccccc4[nH]3)n3cc([C@@H](N)C(C)CC)nn3)CC2)nc(N2CCN(C(=O)[C@H](CCCCN)n3cc([C@@H](N)CO)nn3)CC2)n1 (some centres undefined),.,107,i,1,57*,202*,204,52,108
COc1ccc(CSC(=N)N)cc1[N+](=O)[O-],i,108,i,0,10,106,.,.,.
Cc1c(NC(=O)/C(=C\c2ccccc2)NC(=O)c2ccccc2)c(=O)n(-c2ccccc2)n1C,i,130*,i,2,8,125,102,0,101
CC(C)CCn1c(Br)nc2c1c(=O)n(CC(N)=O)c(=O)n2C,i,2.0*[inhibitor],i,-1,-15,2.0*[inhibitor],99,-3,99
SMILES,TMEM16A act,MEKK3 PB1 HTS,ANO1 block,NTR1 ag,MEKK2mut PB1 HTS,MEKK2 WT-MEK5,MEKK2wt confirm,MEKK2mut confirm,MEKK3 confirm
Cc1cc(SCC(=O)c2ccc(O)c(O)c2)nc2ccccc12,i,99,i,6,-6,88,.,.,.
COc1ccc(NC(=O)CSc2nnc3ccc(-c4cccnc4)nn23)cc1OC,i,.,i,1,.,.,.,.,.
CCC(C)NCCOCCOc1ccc(C)cc1Br (centres undefined),i,102,i,-1,5,109,.,.,.
COc1ccc(Cn2nnnc2CN(Cc2cc3ccc(C)cc3[nH]c2=O)C2CCCC2)cc1,i,91,i,4,-4,84,.,.,.
COc1ccc(CN(C)CC(O)COc2ccc(-c3ccccc3)cc2)cc1OC (centres undefined),i,105,i,4,10,136*,.,.,.
c1ccc(-c2nnc(CN3CCCc4ccccc43)o2)cc1,i,109,i,-1,26*,9.0*,104,0,97
OC(COC(c1ccc(Cl)cc1)c1ccc(Cl)cc1)CN1CCc2ccccc2C1 (centres undefined),i,110,i,8,14,164*,203,63,113
C#CCN1C(=O)S/C(=C\c2cc3c(cc2OC)OCO3)C1=O,i,112,i,0,14,110,.,.,.

# Source: PubChem (several laboratories)
